“And” between values parts separate entries of the source, which are not always exact repeats. Equal values may be shown once. Inconclusive results are not listed. More than one record can exist for a structure, and the calls need not agree. The source made the active and inactive calls. Unless noted, the call rests on the fitted dose curve; in most records, active means well fitted curve in the direction sought with a large enough effect; inconclusive means small, poorly fitted or top-dose-only effect, or another doubt; inactive means no such curve, though single readings can be large; an effect the other way counts as inactive or inconclusive.
Legend:
[1] = NS1 protein of Zika virus - qHTS assay to identify small molecule inhibitors in human HEK 293 cells (AID 1347053); further: nearly all actives have a fitted effect of over 55% in size; further: potency means the concentration at half of the fitted maximal effect
Outline: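 Compound-treated (1 h pre-infection) HEK 293 cells infected with ZIKV MR766, MOI = 0.5; after 24 h at 37 C, NS1 read by TR-FRET; data normalized to uninfected and infected controls.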

[2] = target: T1, Tyrosine-protein phosphatase non-receptor type substrate 1 (Homo sapiens) + Leukocyte surface antigen CD47 (Homo sapiens) (UniProt P78324+Q08722); experiment: CD47-SIRPalpha protein protein interaction - LANCE assay qHTS validation (AID 1347057; active means well fitted curve in the direction sought with a large enough effect in the signal ratio, with a control signal flat, not every such curve was filed as active; the % refers to the signal ratio; further: series mostly up to about 38 µM)
Outline: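 Inhibition of soluble CD47/SIRPalpha ectodomain association by titrated compounds, measured as 665/615 nm time-resolved FRET ratio after sequential 30 min room-temperature incubations.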

[3] = target: Parathyroid hormone/parathyroid hormone-related peptide receptor (Homo sapiens) (UniProt Q03431); experiment: qHTS for PTHR1 Agonists: Optimization Screen against the NCGC LOPAC library (AID 1347079);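 further: GloSensor cAMP luminescence in HEK-293 GP2 cells expressing human PTHR1 with IBMX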; further: potency means the concentration at half of the fitted maximal effect
Outline: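 HEK-293 GP2 cells, PTHR1 + GloSensor cAMP; 3000 cells/well, o/n. Luciferin + IBMX 0.5mM each (stock), 1 hr 37C. Cpd titration, 1 hr 37C. Lum after 15 min RT. Ctrl M-PTH(1-15) top 10uM.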

[4] = qHTS of pediatric cancer cell lines to identify multiple opportunities for drug repurposing: Primary screen for TC32 cells (AID 1347089); further: nearly all actives have a fitted effect of over 60% in size; further: potency means the concentration at half of the fitted maximal effect
Outline: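 A viability screen of TC32 cells was run over 48 h, with primary MIPE doses spanning 0.78 nM–46 µM and NPC doses 0.59 nM–46 µM. ATP luminescence (CellTiter-Glo) served as the read-out.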

[5] = qHTS of pediatric cancer cell lines to identify multiple opportunities for drug repurposing: Primary screen for DAOY cells (AID 1347090); further: nearly all actives have a fitted effect of over 55% in size; further: potency means the concentration at half of the fitted maximal effect
Outline: (§1)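 Eight- or eleven-point concentration series, 48 h treatment at 37 degrees C in growth media; readout CellTiter-Glo luminescence. Potency and efficacy were taken from the concentration-response curves.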

[6] = qHTS of pediatric cancer cell lines to identify multiple opportunities for drug repurposing: Primary screen for SK-N-MC cells (AID 1347093); further: potency means the concentration at half of the fitted maximal effect
Outline: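 Metabolically active cells were quantified by ATP-dependent luminescence (CellTiter-Glo, 15 min at room temperature) following 48 h treatment. Cells had been plated at 500-1,000 per well and settled for 5 h beforehand.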

[7] = qHTS of pediatric cancer cell lines to identify multiple opportunities for drug repurposing: Primary screen for A673 cells (AID 1347092); further: nearly all actives have a fitted effect of over 45% in size; further: potency means the concentration at half of the fitted maximal effect
Outline: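 Titration-based qHTS on A673 cells: MIPE compounds spanned 11 points (0.78 nM to 46 µM final), NPC compounds 8 points (0.59 nM to 46 µM final). Viability after 48 h was measured by ATP luminescence.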

[8] = target: T1, Tyrosine-protein phosphatase non-receptor type substrate 1 (Homo sapiens) + Leukocyte surface antigen CD47 (Homo sapiens); experiment: CD47-SIRPalpha protein protein interaction - Alpha assay qHTS validation (AID 1347059)
Outline: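 In PBS (pH 7.4) with 0.05% IGEPAL CA-630, compound is preincubated with biotin-Avi-SIRPalpha ectodomain before His-CD47 ectodomain and affinity beads are added. Light-protected room-temperature incubations; AlphaScreen readout.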

[9] = target: T1, Tyrosine-protein phosphatase non-receptor type substrate 1 (Homo sapiens) + Leukocyte surface antigen CD47 (Homo sapiens); experiment: CD47-SIRPalpha protein protein interaction - HTRF assay qHTS validation (AID 1347058; active means well fitted curve in the direction sought with a large enough effect in the signal ratio, not every such curve was filed as active; the % refers to the signal ratio; further: series mostly up to about 38 µM)
Outline: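 Soluble extracellular domains (6His-CD47, Avi-tag-biotinylated SIRPalpha) in PBS pH 7.4 with 0.05% IGEPAL CA-630. Compounds were preincubated 30 min at RT with CD47 and anti-His-Eu, then SIRPalpha and SAV-XL665 were added. TR-FRET 665/615 ratio.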

[10] = qHTS of pediatric cancer cell lines to identify multiple opportunities for drug repurposing: Primary screen for SJ-GBM2 cells (AID 1347091); further: potency means the concentration at half of the fitted maximal effect
Outline: as §1

Measured: Potency

Chain of Parathyroid hormone/parathyroid hormone-related peptide receptor (Homo sapiens) (Q03431 whole entry, looked up): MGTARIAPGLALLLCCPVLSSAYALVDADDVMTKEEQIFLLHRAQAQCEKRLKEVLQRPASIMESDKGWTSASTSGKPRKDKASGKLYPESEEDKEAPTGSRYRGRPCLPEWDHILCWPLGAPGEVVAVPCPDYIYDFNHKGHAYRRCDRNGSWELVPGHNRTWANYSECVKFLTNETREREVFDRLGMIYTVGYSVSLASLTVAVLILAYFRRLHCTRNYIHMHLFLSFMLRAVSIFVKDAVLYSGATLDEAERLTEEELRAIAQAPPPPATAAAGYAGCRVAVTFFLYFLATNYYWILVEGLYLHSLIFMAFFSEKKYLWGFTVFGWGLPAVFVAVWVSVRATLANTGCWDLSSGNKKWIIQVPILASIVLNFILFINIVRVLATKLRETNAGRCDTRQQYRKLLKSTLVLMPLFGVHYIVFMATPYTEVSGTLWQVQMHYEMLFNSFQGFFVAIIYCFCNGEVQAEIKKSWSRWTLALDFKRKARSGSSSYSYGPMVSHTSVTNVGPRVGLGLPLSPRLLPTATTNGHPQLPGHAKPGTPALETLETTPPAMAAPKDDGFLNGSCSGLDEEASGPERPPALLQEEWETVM
T1 sequence (P78324 whole entry, looked up, the tested form may be a part): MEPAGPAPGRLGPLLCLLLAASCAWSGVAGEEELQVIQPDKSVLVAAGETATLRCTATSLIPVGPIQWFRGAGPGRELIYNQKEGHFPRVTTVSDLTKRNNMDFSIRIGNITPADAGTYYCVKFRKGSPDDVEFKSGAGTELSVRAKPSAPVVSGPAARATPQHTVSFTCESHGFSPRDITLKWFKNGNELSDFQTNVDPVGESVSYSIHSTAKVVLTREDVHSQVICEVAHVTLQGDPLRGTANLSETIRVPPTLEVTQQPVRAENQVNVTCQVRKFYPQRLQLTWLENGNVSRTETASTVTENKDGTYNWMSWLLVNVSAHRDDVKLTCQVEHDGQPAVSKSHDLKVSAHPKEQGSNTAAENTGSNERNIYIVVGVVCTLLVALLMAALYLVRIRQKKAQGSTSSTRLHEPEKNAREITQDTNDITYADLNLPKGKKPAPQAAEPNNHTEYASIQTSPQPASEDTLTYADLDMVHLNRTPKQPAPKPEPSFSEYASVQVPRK
T1 sequence (Q08722 whole entry, looked up, the tested form may be a part): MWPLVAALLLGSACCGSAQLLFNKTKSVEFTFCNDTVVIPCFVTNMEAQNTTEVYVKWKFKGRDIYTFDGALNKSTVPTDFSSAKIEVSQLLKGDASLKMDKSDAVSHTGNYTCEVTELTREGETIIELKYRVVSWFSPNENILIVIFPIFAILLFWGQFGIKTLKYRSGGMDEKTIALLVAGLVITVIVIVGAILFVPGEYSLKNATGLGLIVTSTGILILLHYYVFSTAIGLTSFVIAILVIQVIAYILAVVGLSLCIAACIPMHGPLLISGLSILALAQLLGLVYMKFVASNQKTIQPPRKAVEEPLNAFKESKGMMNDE

Fc1ccc([C@@H]2CCNC[C@H]2COc2ccc3c(c2)OCO3)cc1
inactive: [1] | [2] | [3] | [4] | [5] | [6]

CC1(C)O[C@H]2CC(=O)OC[C@]23[C@H]2CC[C@@]4(C)[C@H](c5ccoc5)OC(=O)[C@H]5O[C@]54[C@]2(C)C(=O)C[C@@H]13
inactive: [1] | [4] | [5] | [7] | [6]

OCCN(CCO)c1nc(N2CCCCC2)c2nc(N(CCO)CCO)nc(N3CCCCC3)c2n1
inactive: [1] | [8] | [3] | [4]
active: [6] 23.5 µM

Clc1ccccc1C(c1ccccc1)(c1ccccc1)n1ccnc1
inactive: [2] | [9] | [8] | [3] | [4] | [5]

CN1C(C(=O)Nc2ccccn2)=C(O)c2ccccc2S1(=O)=O
not listed: [6] | [9]
inactive: all other assays above

CC(COc1ccccc1)N(CCCl)Cc1ccccc1 (stereo not given)
inactive: [1] | [3] | [4] | [5] | [6]

NC(=O)NO
inactive: [1] | [2] | [9] | [8] | [3] | [5]

C[C@H]1c2cccc(O)c2C(O)=C2C(=O)[C@]3(O)C(O)=C(C(N)=O)C(=O)[C@@H](N(C)C)[C@@H]3[C@@H](O)[C@@H]21
not listed: [7] | [8] | [10]
inactive: all other assays above

Clc1ccc2nsnc2c1NC1=NCCN1
inactive: [1] | [3] | [4] | [5] | [7]

COc1ccc(CCN(C)CCCC(C#N)(c2ccc(OC)c(OC)c2)C(C)C)cc1OC (stereo not given)
not listed: [2] | [8] | [9]
inactive: all other assays above

CN(C)CCCN1c2ccccc2CCc2ccc(Cl)cc21
active: [7] 0.469 µM | [6] 332 nM and 23.7 µM
inactive: [1] | [3] | [4]

CC(C)NCC(O)c1ccc(O)c(O)c1 (stereo not given)
active: [3] 0.0119 µM | [7] 1.18 µM | [6] 0.935 µM
not listed: [5] | [10]
inactive: all other assays above

C[C@@H]1CC(=O)NN=C1c1ccc(NN=C(C#N)C#N)cc1
inactive: [4]
inactive and 14.8 µM (active): [1]
active: [5] 26.6 µM | [7] 23.5 µM

CN1CCC(=C2c3ccccc3C=Cc3ccccc32)CC1
active: [7] 18.7 µM
not listed: [6] | [9] | [10]
inactive: all other assays above

CCOC(=O)Nc1ccc(NCc2ccc(F)cc2)nc1N
not listed: [7] | [9]
inactive: all other assays above

CCOC(=O)C(C)(C)Oc1ccc(Cl)cc1
not listed: [1]
inactive: all other assays above

NS(=O)(=O)c1cc2c(cc1Cl)NCNS2(=O)=O
not listed: [1]
inactive: all other assays above

O=c1c(O)c(-c2ccc(O)c(O)c2)oc2cc(O)cc(O)c12
inactive: [1] | [3] | [4] | [10]
active: [7] 14.8 µM | [6] 8.33 µM

Clc1ccc(C(c2ccccc2Cl)C(Cl)Cl)cc1 (stereo not given)
active: [7] 23.5 µM | [6] 16.6 µM
inactive and 18.7 µM (active): [1]
not listed: [9]
inactive: all other assays above

Cc1cn([C@H]2C=C[C@@H](CO)O2)c(=O)[nH]c1=O
not listed: [5] | [6]
inactive: all other assays above

CC[C@@]1(O)C(=O)OCc2c1cc1n(c2=O)Cc2cc3c(CN(C)C)c(O)ccc3nc2-1
inactive and 41.8 nM (active): [1]
active: [4] 26.4 nM and 131 nM | [5] 53.1 nM and 296 nM | [7] 26.6 nM and 118 nM | [6] 6.7 nM and 23.5 nM

Cc1cn([C@H]2C[C@H](N=[N+]=[N-])[C@@H](CO)O2)c(=O)[nH]c1=O
inactive: [1] | [3] | [4] | [5]

CN1CCN(CCCN2c3ccccc3Sc3ccc(Cl)cc32)CC1
active: [7] 9.35 µM | [6] 0.0418 µM
inactive: [2] | [9] | [3] | [4]
23.5 µM (active) and inactive: [1]

COc1ccccc1N1CCN(CC(O)COc2cccc3ccccc23)CC1 (stereo not given)
not listed: [4]
inactive: all other assays above

Cc1cc(C(C)(C)C)cc(C)c1CC1=NCCN1
not listed: [1] | [6]
inactive: all other assays above

CC[N+](CC)(CC)CCOc1cccc(OCC[N+](CC)(CC)CC)c1OCC[N+](CC)(CC)CC
inactive: [1] | [3] | [4] | [5] | [7] | [6]

COc1ccc(C2CNC(=O)C2)cc1OC1CCCC1 (stereo not given)
not listed: [1] | [10]
inactive: all other assays above

COC(=O)Nc1nc2ccc(C(=O)c3cccs3)cc2[nH]1
active: [4] 46.6 nM and 236 nM | [5] 11.8 nM and 106 nM | [7] 0.0059 µM | [6] 4.7 nM and 94.4 nM
inactive: [2] | [8] | [3]

C[C@](N)(Cc1ccc(O)c(O)c1)C(=O)O
not listed: [1] | [7]
inactive: all other assays above

CS(=O)(=O)CCNCc1ccc(-c2ccc3ncnc(Nc4ccc(OCc5cccc(F)c5)c(Cl)c4)c3c2)o1
inactive: [4]
active: [5] 0.235 µM | [10] 10.5 µM | [7] 74.3 nM and 21.1 µM | [6] 93.5 nM and 11.9 µM

Cn1c(=O)c2[nH]cnc2n(C)c1=O
inactive: [2] | [8] | [3] | [4] | [5] | [7]

CC(C)(C)C(=O)Oc1ccc(S(=O)(=O)Nc2ccccc2C(=O)NCC(=O)O)cc1
not listed: [1] | [3]
inactive: all other assays above

Cc1ccc(C(=O)Nc2ccc(S(=O)(=O)O)c3cc(S(=O)(=O)O)cc(S(=O)(=O)O)c23)cc1NC(=O)c1cccc(NC(=O)Nc2cccc(C(=O)Nc3cc(C(=O)Nc4ccc(S(=O)(=O)O)c5cc(S(=O)(=O)O)cc(S(=O)(=O)O)c45)ccc3C)c2)c1
not listed: [1] | [9]
inactive: all other assays above

CS(=O)(=O)Nc1ccc([N+](=O)[O-])cc1Oc1ccccc1
inactive: [3] | [4] | [5] | [7]
active: [6] 23.5 µM

CN1CCC(=C2c3ccccc3CC(=O)c3sccc32)CC1
inactive: [2] | [9] | [8] | [3] | [4]
active: [6] 6.62 µM

CNCCCC12CCC(c3ccccc31)c1ccccc12
inactive: [2] | [9] | [8] | [3] | [4]
active: [7] 21.1 µM and 23.5 µM | [6] 23.5 µM

CC12CC3CC(C)(C1)CC(N)(C3)C2
inactive: [2] | [9] | [3] | [4]

NCCS(=O)(=O)O
not listed: [1]
inactive: all other assays above

Cn1c(=O)c2c(ncn2C)n(C)c1=O
inactive: [3] | [4] | [5] | [10] | [7] | [6]

COc1ccc2c(c1)c(CC(=O)O)c(C)n2C(=O)c1ccc(Cl)cc1
active: [6] 29.6 µM
inactive: [2] | [9] | [8] | [3] | [4]

CC(C)C(=O)Nc1ccc([N+](=O)[O-])c(C(F)(F)F)c1
inactive: [2] | [8] | [3] | [4]
active: [5] 4.69 µM | [7] 0.0118 µM

CN(Cc1cnc2nc(N)nc(N)c2n1)c1ccc(C(=O)N[C@@H](CCC(=O)O)C(=O)O)cc1
active: [4] 6.6 nM | [5] 0.0266 µM | [7] 4.2 nM and 59 nM | [6] 0.003 µM
inactive: [2] | [8] | [3]

Cc1cnc(C(=O)NCCc2ccc(S(=O)(=O)NC(=O)NC3CCCCC3)cc2)cn1
inactive: [3] | [4] | [5] | [7] | [6]

CCN1CCCC1CNC(=O)c1cc(S(=O)(=O)CC)c(N)cc1OC (stereo not given)
not listed: [1] | [10]
inactive: all other assays above

CN(C)C(=O)C(CCN1CCC(O)(c2ccc(Cl)cc2)CC1)(c1ccccc1)c1ccccc1
active: [7] 18.7 µM | [6] 18.7 µM
inactive: [2] | [9] | [8] | [3]

COc1ccc2[nH]cc(CCNC(C)=O)c2c1
not listed: [1] | [6] | [10]
inactive: all other assays above

CCCCc1oc2ccccc2c1C(=O)c1cc(I)c(OCCN(CC)CC)c(I)c1
active: [5] 5.9 µM | [7] 4.69 µM and 26.6 µM | [6] 1.18 µM and 13.3 µM
not listed: [1] | [10]
inactive: all other assays above

CN(C)C(=N)N=C(N)N
inactive: [4] | [5] | [7] | [6]

CN(C)CCOC(c1ccccc1)c1ccccc1
inactive: [2] | [9] | [8] | [3] | [5] | [7]

O=C1Cc2cc(CCN3CCN(c4nsc5ccccc45)CC3)c(Cl)cc2N1
not listed: [1] | [7]
inactive: all other assays above

O=c1c(-c2ccc(O)cc2)coc2cc(O)cc(O)c12
not listed: [1] | [7]
inactive: all other assays above

OCCN1CCN(CCCN2c3ccccc3Sc3ccc(C(F)(F)F)cc32)CC1
active: [10] 20.9 µM | [7] 18.7 µM | [6] 2.09 µM
not listed: [1]
inactive: all other assays above

Nc1nnc(-c2cccc(Cl)c2Cl)c(N)n1
not listed: [1] | [6] | [10]
inactive: all other assays above

CC(C(=O)O)c1cccc(C(=O)c2ccccc2)c1 (stereo not given)
inactive: [3] | [4] | [5] | [10]

COc1cc2c(c(OC)c1OC)-c1ccc(OC)c(=O)cc1[C@@H](NC(C)=O)CC2
active: [4] 7.5 nM and 1.3 nM | [5] 0.0084 µM | [7] 0.0067 µM | [6] 4.2 nM and 1 nM
inactive: [2] | [8] | [3]

CC1COc2c(N3CCN(C)CC3)c(F)cc3c(=O)c(C(=O)O)cn1c23 (stereo not given)
inactive: [3] | [4] | [5] | [10] | [6]

— PubChem BioAssay (NCATS)
